Measured values taken from PubChem BioAssay (NCI).
The panel holds about 79,000 compounds, 15% with a hit somewhere; the sample as a whole holds those more often. Unmarked numbers belong to inactive results. Calls of active or inactive are those of the source. No stated cut-off is given here; in the data, active means growth inhibition above about 70%; inactive means the rest.

Experiments:
[1] = NCI Yeast Anticancer Drug Screen. Data for the rad50 strain (AID 155);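 further: 0% = growth of vehicle-only cultures of the same strain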; conditions: S. cerevisiae rad50 strain growth inhibition, active compounds read high
In short: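 Inhibition values express reduced yeast growth in compound-treated cultures relative to vehicle-treated controls.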

[2] = NCI Yeast Anticancer Drug Screen. Data for the mec2-1 strain (AID 157); conditions: S. cerevisiae mec2-1 strain, active compounds read high
In short: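 Each compound was tested on mec2-1 yeast, a strain altered in DNA damage repair or cell cycle control. Growth inhibition is reported relative to vehicle.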

[3] = NCI Yeast Anticancer Drug Screen. Data for the sgs1 mgt1 strain (AID 161);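 further: 0% = growth of cultures given vehicle only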; conditions: S. cerevisiae sgs1 mgt1 strain, active compounds read high
In short: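 Test agents were incubated with a DNA-repair-mutant yeast strain. Growth was then read and compared against vehicle-treated controls.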

[4] = NCI Yeast Anticancer Drug Screen. Data for the cln2 rad14 strain (AID 165);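 further: 0% = growth equal to vehicle treated cultures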; conditions: S. cerevisiae cln2 rad14 strain, active compounds read high
In short: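 Test compounds were added to cln2 rad14 yeast cultures; inhibition of growth was then determined by comparison with vehicle treatment.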

[5] = NCI Yeast Anticancer Drug Screen. Data for the bub3 strain (AID 167); conditions: S. cerevisiae bub3 mutant strain, active compounds read high
In short: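 Steps: expose the mutant yeast strain to compound; grow alongside vehicle-treated cultures; measure growth; express inhibition against the vehicle cultures.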

[6] = NCI Yeast Anticancer Drug Screen. Data for the mlh1 rad18 strain (AID 175); conditions: S. cerevisiae mlh1 rad18 strain growth inhibition, active compounds read high
In short: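 Inhibition values reflect reduced growth of mutant yeast versus vehicle-treated controls following compound exposure; the mutations affect DNA damage repair.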

[7] = at 5.0 µM (retest, dose inferred, filed as 0.5)
[8] = at 50.0 µM (retest, dose inferred, filed as 5.0)

Compound	growth inhibition [1, 7]	growth inhibition [1, 8]	growth inhibition ([1]; at 50.0 µM)	growth inhibition [2, 7]	growth inhibition [2, 8]	growth inhibition ([2]; at 50.0 µM)	growth inhibition [3, 7]	growth inhibition [3, 8]	growth inhibition ([3]; at 50.0 µM)	growth inhibition [4, 7]	growth inhibition [4, 8]	growth inhibition ([4]; at 50.0 µM)	growth inhibition [5, 7]	growth inhibition [5, 8]	growth inhibition ([5]; at 50.0 µM)	growth inhibition [6, 7]	growth inhibition [6, 8]	growth inhibition ([6]; at 50.0 µM)
CCCCNC(=O)OCc1c(COC(=O)NCCCC)c(-c2ccc(Cl)c(Cl)c2)n2c1CCC2	33%	98% (active)	26.6%	27%	99% (active)	7.3%	48%	99% (active)	31.2%	53%	98% (active)	70%	56%	98% (active)	4.4%	25%	98% (active)	31.8%
CC1(c2ccc(Cl)cc2)OC(=O)C(=Cc2ccc([N+](=O)[O-])s2)C(=O)O1 (configuration not stated)	26%	99% (active)	51.5%	15%	99% (active)	40.4%	49%	99% (active)	88.9% (active)	44%	99% (active)	52.4%	45%	99% (active)	84.7% (active)	18%	82% (active)	92.9% (active)
CC(=O)Nc1cccc(C(=O)O)c1	6%	-2%	1.3%	-1%	-4%	0%	-5%	1%	5.75%	4%	-1%	39.9%	4%	7%	8.6%	1%	-3%	-16.6%
CCCCCc1[nH]nc(C(=O)OC)c1N=NN1CCOCC1	43%	98% (active)	99.2% (active)	91% (active)	99% (active)	99.6% (active)	62%	99% (active)	99.5% (active)	68%	99% (active)	99.5% (active)	81% (active)	99% (active)	99.4% (active)	89% (active)	99% (active)	99.5% (active)
COc1ccc(/C=C2\N=C(c3ccco3)OC2=O)cc1Br	16%	2%	-4.8%	-17%	-4%	5.85%	-1%	12%	11%	30%	22%	4.8%	5%	13%	27.1%	-7%	-32%	5.65%
CC1CCC2(C)C(CC=C(C=O)C2(O)C=O)C12CO2 (configuration not stated)	99% (active)	99% (active)	93.4% (active)	99% (active)	99% (active)	95.3% (active)	99% (active)	99% (active)	94.5% (active)	99% (active)	99% (active)	92.9% (active)	99% (active)	54%	93.8% (active)	99% (active)	99% (active)	93.5% (active)
Cc1cccc(Cl)c1NC(=S)Nc1cccc(C(F)(F)F)c1	-4%	2%	88.8% (active)	2%	8%	89.4% (active)	10%	1%	92.3% (active)	24%	23%	88.3% (active)	20%	9%	89.6% (active)	-21%	17%	86.2% (active)
CC12CCc3ccccc3C1=Nc1ccccc12 (configuration not stated)	-3%	78% (active)	78.7% (active)	2%	89% (active)	73.2% (active)	8%	82% (active)	58.2%	-12%	-20%	-11.1%	12%	90% (active)	88.7% (active)	-3%	72% (active)	55.5%
COc1cc(C(c2cc3c(cc2O)OCO3)N2CCN(C(c3ccc(O)c(OC)c3)c3cc4c(cc3O)OCO4)CC2)ccc1O (configuration not stated)	-1%	98% (active)	99.2% (active)	3%	99% (active)	99.3% (active)	-3%	97% (active)	99.5% (active)	2%	82% (active)	96.7% (active)	-1%	99% (active)	99% (active)	2%	98% (active)	98.5% (active)
CCCCCCCC[N+](C)(C)Cc1ccc(C[N+](C)(C)CCCCCCCC)cc1	1%	24%	8.75%	15%	26%	7.5%	3%	34%	1.05%	0%	18%	24.9%	2%	16%	8.35%	0%	33%	86% (active)
S=c1[nH]c(-c2ccccc2)cs1	-2%	77% (active)	79.5% (active)	0%	71% (active)	85.1% (active)	0%	83% (active)	92% (active)	-15%	73% (active)	80.2% (active)	-24%	89% (active)	74% (active)	1%	89% (active)	89.5% (active)
CC1(C(Cl)(Cl)Cl)C=CC(=NO)C=C1 (configuration not stated)	1%	28%	65.8%	2%	34%	21.4%	1%	44%	70.8% (active)	3%	26%	30.1%	-4%	29%	18.7%	-4%	34%	54.1%
CCCOc1cc(C(=O)OCCN(CC)CC)cc(OCCC)c1OCCC	6%	29%	36.9%	6%	19%	15.8%	4%	43%	44.8%	8%	13%	15.1%	-21%	12%	23%	0%	41%	61.8%
Clc1ccc(-c2nnn3ccccc23)cc1	4%	8%	95.3% (active)	12%	9%	93.5% (active)	-3%	12%	95.8% (active)	4%	10%	28.6%	2%	5%	91.7% (active)	13%	51%	94.1% (active)
S=C(Nc1ccccc1)NC1CC2C=CC1CC2 (configuration not stated)	-9%	-4%	-5%	-11%	-12%	7.2%	-4%	2%	1.6%	-23%	-11%	31.6%	-4%	0%	19.6%	-4%	-13%	13.2%
COc1ccc(C(=O)Cc2ccc(Cl)cc2)cc1OC	-12%	-1%	6.3%	-7%	-13%	2.65%	-14%	-17%	10.5%	9%	-3%	-4.45%	-1%	-1%	3.55%	-17%	-22%	16.6%
COC1=C(NC(C)=O)C(=O)c2nc(-c3nc(C(=O)O)c(C)c(-c4ccc(OC)c(OC)c4O)c3N)ccc2C1=O	59%	93% (active)	78.4% (active)	28%	79% (active)	69.7%	43%	92% (active)	68.7%	38%	90% (active)	57.1%	15%	70% (active)	55.8%	48%	89% (active)	87% (active)
CC1C(C(=O)O)CC([N+](=O)[O-])C(Cl)C1[N+](=O)[O-] (configuration not stated)	13%	60%	20.9%	-1%	83% (active)	87.4% (active)	-5%	26%	82.1% (active)	15%	44%	35.4%	11%	88% (active)	74.7% (active)	9%	93% (active)	54.6%
O=C1CCC(Cc2ccc(C(F)(F)F)cc2)C(=O)N1 (configuration not stated)	-3%	7%	1.65%	-1%	3%	22.1%	2%	92% (active)	95.8% (active)	-3%	5%	-42.7%	-2%	-2%	-52.6%	-4%	3%	6.6%
